# The list is not random: actives were taken first. Their share in the collection is about 7.3%.
# SMN2 splice enh – increases expression of the SMN2 splice variant; AID 1458; Potency, µM (highest dose often 46.1 µM), for the others: at the highest dose activity change, positive = activation, usual class: activators; actives 2.8% (n = 210,000); HEK293 SMN2-luciferase splicing reporter, luminescence, 30-36 h; note: % of control where 0% means no effect; nearly all actives have a fitted effect of over 55% in size
#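 HEK293 cells carry an SMN2 minigene-luciferase reporter in which exon 7 inclusion puts luciferase in frame. Cells were seeded at 2000 cells/well, attached for 10-12 hours, then exposed to compounds for 30-36 hours at 37C before ONE-Glo luminescence.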
# Rab9 prom act – Rab9 promoter activation | AID 485297 | Huh7 Rab9 promoter-luciferase reporter, luminescence, 24 h | Potency, µM (series often up to 9.22 µM), for the others: at the top dose activation, negative = inhibition, usual class: activators | actives 2.8% (n = 320,000); note: % of control where 0% means no effect; nearly all actives have a fitted effect of over 60% in size
#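 Huh7 cells stably carrying a Rab9 promoter-luciferase reporter, 1500 cells per well in OP-MEM I with 10% FBS, treated with compound 24 hours at 37C. Luciferase activity read by luminescence after 10 minutes with Amplite reagent.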
# FLuc modulator – firefly luciferase modulation, counter-screen for miR-21 project. AID 588342. P08659. Potency, µM (series often up to 57.5 µM), for inactives: at the highest dose activity change, negative = inhibition, actives largely listed as inhibitors. purified FLuc, Km substrates, luminescence inhibition. actives 6.9% (n = 360,000);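 note: plate controls were vehicle for no effect and reference inhibitor for full effect; nearly all actives have a fitted effect of over 55% in size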
# Target sequence (P08659 whole entry, looked up): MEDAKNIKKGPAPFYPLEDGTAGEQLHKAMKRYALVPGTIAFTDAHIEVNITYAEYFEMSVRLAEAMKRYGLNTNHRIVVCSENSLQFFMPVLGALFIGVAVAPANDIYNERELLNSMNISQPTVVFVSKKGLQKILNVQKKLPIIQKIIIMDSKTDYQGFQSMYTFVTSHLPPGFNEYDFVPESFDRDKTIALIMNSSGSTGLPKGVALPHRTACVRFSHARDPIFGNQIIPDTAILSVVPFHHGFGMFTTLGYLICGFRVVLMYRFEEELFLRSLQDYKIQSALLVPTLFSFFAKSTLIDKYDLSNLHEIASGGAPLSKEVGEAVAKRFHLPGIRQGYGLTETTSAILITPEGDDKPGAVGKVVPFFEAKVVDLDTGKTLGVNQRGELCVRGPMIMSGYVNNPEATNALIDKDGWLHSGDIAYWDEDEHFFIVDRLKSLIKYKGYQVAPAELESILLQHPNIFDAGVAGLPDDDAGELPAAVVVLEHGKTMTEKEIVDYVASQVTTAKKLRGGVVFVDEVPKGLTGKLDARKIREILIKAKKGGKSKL
#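 Purified P. pyralis luciferase, 10 nM final, with Km-level 10 uM D-luciferin and 10 uM ATP in 50 mM Tris acetate pH 7.5, 10 mM Mg acetate, 0.01% Tween-20, 0.05% BSA; 6-point qHTS titration about 60 µM downward; luminescence read.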
# Luc counter – blocks Kinase-Glo luciferase, a counter-screen artifact. Q27757. Kinase-Glo luciferase, ATP luminescence, 8 min. Potency, µM (top dose mostly 38.3 µM), for the others: top-dose activity change, negative = inhibition, usual class: inhibitors. actives 0.28% (n = 200,000); note: % is set by controls: 0 for no effect and ±100 for the full control effect; nearly all actives have a fitted effect of over 60% in size
#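 Recombinant Kinase-Glo luciferase, 10 uM ATP (linear range), luciferin; imidazole pH 7.2 / KCl / MgCl2 / Tween / BSA buffer; 8 min RT; luminescence.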
# NPC1 prom act – activators of NPC1 promoter | Huh7 NPC1 promoter luciferase reporter, 24 h | actives 2.4% (n = 320,000) | Potency, µM (doses to about 9.22 µM), without a hit: at the top dose activation, actives largely listed as activators; note: % of control where 0% means no effect; nearly all actives have a fitted effect of over 60% in size
#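 Stably transfected Huh7 (NPC1 promoter→luciferase), 1500 cells/well in Opti-MEM + 10% FBS, 2 h settle, then compound 24 h at 37 °C. Luminescence after 10 min with Amplite reagent.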
# * marks the source's active call; other numbers are inactive results; ? = inconclusive; . = no result shown; [ ] = another dose, or the depositor's remark. Calls come from the whole dose curve; as a rule, active = well fitted curve in the direction sought with a large enough effect; inconclusive = small, poorly fitted or top-dose-only effect, or another doubt; inactive = no such curve, though single readings can be large; an effect the other way counts as inactive or inconclusive. Potency is the fitted concentration of half-maximal effect.
SMILES,SMN2 splice enh,Rab9 prom act,FLuc modulator,Luc counter,NPC1 prom act
COc1ccccc1C(=O)Nc1ccc(Br)c2cccnc12,.,10%,12µM*,.,14%
Cc1c(Cl)cccc1NC(=O)c1ccc2c(c1)CCN2S(=O)(=O)c1ccccc1,-3%,.,4%,.,.
O=C(CN1CCc2ccccc2C1)Nc1ccc(F)cc1,.,-3%,3%,.,-6%
CC(=C/c1ccccc1)/C=N/NC(=O)c1cccs1,.,1µM*,0.95µM*,.,1.4µM*
O=[N+]([O-])c1ccccc1/C=N/OCc1ccccc1,.,?,11µM*,.,4µM*
Cc1ccc(C(=O)CNc2ccccc2)cc1,.,24%,9.5µM*,.,19%
Cc1ccc(Nc2nc(N)nc(N)c2S(=O)(=O)c2ccccc2)cc1,-4%,.,0%,.,.
CC(=O)NC(=S)Nc1ccc2oc(-c3cc(F)c(F)cc3Cl)nc2c1,5µM*,0.5µM*,-19%,0%,?
CN1CCN(c2ccc(-c3cc(O)c4ncccc4c3)cc2)CC1,.,?,6µM*,.,12%
CC(C)c1ccc(OCC(=O)NCCS(=O)(=O)N2CCN(c3ccc(F)cc3)CC2)cc1,.,.,0%,.,.
Cc1ccc(-c2nnc3c4ccccc4c(C)nn23)cc1NC(=O)c1ccccc1,9%,.,-17%,.,.
CCC1=C(c2ccc(C)cc2)S(=O)(=O)N=C1N1CCC(C(=O)NCCc2ccc(Cl)cc2)CC1,-65%,.,6%,.,.
Cc1ccc(NC(=O)COc2ccc3oc4c(c3c2)CCCC4)c(C)c1,-3%,.,4%,.,.
CC(=O)Nc1c(-c2ccc3ccccc3c2)nc2ccccn12,.,?,1.9µM*,.,?
O=C(N/N=C/c1ccc2cccnc2c1)c1ccco1,.,0.89µM*,6µM*,.,1.4µM*
Cc1ccc(-c2cc(C(=O)OCC(=O)N(C)C3CCS(=O)(=O)C3)c3ccccc3n2)o1 (centres undefined),54%,13%,?,-11%,11%
O=C(CCCCn1c(=O)c2ccccc2n(Cc2ccccc2Cl)c1=O)NCCc1ccccc1,17%,.,4%,.,.
COC(=O)c1sc2nc(CSc3nc4ccc(C)cc4[nH]3)[nH]c(=O)c2c1C,-2%,-22%,0%,-2%,-1%
COc1cccc(/C=C2/SC(=S)N(CC(=O)NNC(=O)c3ccccc3OC)C2=O)c1,.,0%,13µM*,.,-2%
O=C(NCCc1c[nH]c2ccccc12)c1cnc2sccn2c1=O,14µM*,4.5µM*,15µM*,-3%,3.5µM*
Cc1ccccc1Cn1c(CN2CCC(C(=O)NCCc3ccccc3)CC2)cc2ccccc21,.,.,-7%,.,.
O=C(Nc1ccc(F)cc1)N1CCOCC1,?,0%,-3%,-6%,-1%
Cc1ccc(-n2ncc3c(NCc4cccnc4)ncnc32)c(C)c1,-84%,-22%,-15%,-2%,-9%
O=C(N/N=C/c1ccc(OCc2ccccc2)cc1)c1ccco1,.,2.8µM*,?,.,?
Cc1cccc(NC(=S)NNC(=O)c2cccc([N+](=O)[O-])c2)c1,.,2%,?,.,-5%
SMILES,SMN2 splice enh,Rab9 prom act,FLuc modulator,Luc counter,NPC1 prom act
COc1ccc(C(=O)Nc2ccccc2C(=O)N/N=C/c2cccc3ccccc23)cc1,-60%,?,0.085µM*,5µM*,?
COc1cccc(OCc2cc(C(=O)N3CCN(C(C)=O)CC3)no2)c1,.,3.2µM*,?,.,?
CC(C)(C)S(=O)(=O)c1cnc(N2CCCCC2)nc1N,.,12%,-11%,.,9%
CC1CCCCN1C(=O)c1ccc2c(c1)N(Cc1ccc(F)cc1)C(=O)c1ccccc1S2(=O)=O (centres undefined),-8%,.,-2%,.,.
COc1ccc(/C=C/c2nc(C#N)c(N3CCN(c4ccccc4)CC3)o2)cc1OC,1%,.,-2%,.,.
Nc1[nH]n2c(=O)cc(-c3ccccc3)nc2c1N=Nc1ccc2c(c1)OCO2,.,-8%,5.4µM*,-7%,-6%
COc1cccc(NC(=O)c2ccc(CN3CCc4ccccc4C3)cc2)c1,.,-21%,19µM*,.,-8%
CCCCCC(=O)N/N=C/c1ccc(N(C)C)cc1,?,?,12µM*,0%,?
CCC(=O)NC1=C(Nc2ccc(N)cc2)C(=O)c2ccccc2C1=O,.,2.8µM*,27µM*,.,27%
CCOc1ccc(/C=N/O)cc1,18%,9%,-17%,-7%,7%
CCCCCOC(=O)c1ccc(OC(=O)c2cncc(Br)c2)cc1,56%,22%,-13%,5%,21%
Cc1ccc([N+](=O)[O-])cc1N/C=C1\CCc2ccccc2C1=O,-6%,?,?,1%,4.5µM*
O=C(N/N=C/c1ccoc1)c1ccccc1,.,3%,27µM*,.,16%
CC1=N/C(=C\c2ccc(OC(C)C)cc2)C(=O)N1c1ccc(C(=O)O)cc1,-9%,-4%,12µM*,0%,0%
CCc1ccc(S(=O)(=O)Nc2cccc(-c3ccc4nnc(C)n4n3)c2)s1,.,-1%,-1%,.,-8%
CSc1ccc(C(C(C(=O)c2cccs2)N2CCOCC2)N2CCOCC2)cc1 (centres undefined),14%,-1%,27µM*,3%,2%
CCOC(=O)C1(CCCc2ccccc2)CCN(C(=O)CN2CCOC2=O)CC1,.,-9%,-1%,-4%,1%
C=C(C)CNCCN,2%[9.22 µM],.,.,1%[7.66 µM],.
COc1ccc(/C=C2\SC(=O)N(CCC(=O)N(C)C3CCS(=O)(=O)C3)C2=O)cc1 (centres undefined),.,26%,11µM*,.,28%
CC/C(=N\NC(=O)c1c(C)nc2ccccn12)c1ccccc1,.,-2%,-1%,.,-4%
